Here are results for 21 molecules from PubChem BioAssay (NCI).

This is part of a sample that, as a whole, favours compounds with a hit. Of some 79,000 tested, about 15% had one in any assay. A number with no mark means an inactive call. Active and inactive are the calls of the source. Cut-off read from the data, not from the text of the source: active = growth inhibition above about 70%; inactive = the rest.

Experiment [1] in a line: NCI Yeast Anticancer Drug Screen. Data for the rad50 strain (AID 155).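 Note: 0% = growth of vehicle-only cultures of the same strain.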 The note with it: S. cerevisiae rad50 strain growth inhibition; at 50.0 µM; active compounds read high. Summed up:
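Cells are treated with compound, grown, and their growth is then scored against vehicle-only cultures of the same repair-deficient yeast strain.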

Experiment [2] can be described thus: NCI Yeast Anticancer Drug Screen. Data for the mec2-1 strain (AID 157). The note with it: S. cerevisiae mec2-1 strain, at 50.0 µM, active compounds read high. A digest of the protocol:
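Strain: mec2-1 (DNA repair/cell cycle alteration). Compound exposure, then growth measured; inhibition expressed relative to vehicle.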

A short description of experiment [3]: NCI Yeast Anticancer Drug Screen. Data for the sgs1 mgt1 strain (AID 161).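 Note: 0% = growth of cultures given vehicle only.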 The note with it: S. cerevisiae sgs1 mgt1 strain, at 50.0 µM, active compounds read high. Summed up:
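Read-out: growth inhibition vs vehicle controls. Cells: mutant yeast strain deficient in DNA damage repair.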

Experiment [4] is described as follows: NCI Yeast Anticancer Drug Screen. Data for the cln2 rad14 strain (AID 165).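 Note: 0% = growth equal to vehicle treated cultures.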 The note with it: S. cerevisiae cln2 rad14 strain, at 50.0 µM, active compounds read high. A digest of the protocol: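 Compounds are applied to the cln2 rad14 yeast strain, and growth is then compared with that of vehicle-treated cultures to give inhibition.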
A short description of experiment [5]: NCI Yeast Anticancer Drug Screen. Data for the bub3 strain (AID 167). The settings on record: S. cerevisiae bub3 mutant strain, at 50.0 µM, active compounds read high. A digest of the protocol:
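Part of a panel of yeast mutants defective in DNA damage repair or cell cycle regulation. Each strain is grown with compound, and inhibition is calculated relative to solvent-treated cultures.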

A short description of experiment [6]: NCI Yeast Anticancer Drug Screen. Data for the mlh1 rad18 strain (AID 175). The settings on record: S. cerevisiae mlh1 rad18 strain growth inhibition; at 50.0 µM; active compounds read high. A digest of the protocol: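 Read-out is yeast growth inhibition, calculated against vehicle-only controls. The compound was applied to a strain engineered with DNA damage repair alterations.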

For `CCC(C)c1ccc(CCO)cc1` (stereo unspecified), the growth inhibition in experiment [1] is 27.2%; in experiment [2] it was 2.4%; in experiment [3], -10.2%; in experiment [4], 10%; in experiment [5], -6.65%; in experiment [6] it was 4.45%.

For the molecule `CCOc1ccc(-n2c(O)c(N=Nc3ccccc3OC)c(=O)n(-c3ccc(OC)cc3)c2=S)cc1`, the growth inhibition in experiment [1] is 18.4%; in experiment [2], -7.9%; in experiment [3], -10.3%; in experiment [4], -10.4%; in experiment [5], -4.8%; in experiment [6] it was 7.05%.

Take `Cc1cccc(C(=O)NC(C)C)c1`: the growth inhibition in experiment [1] was -7.75%; in experiment [2], -40%; in experiment [3], -5.9%; in experiment [4], 15.8%; in experiment [5], -4.95%; in experiment [6], -19.6%.

Regarding `CC(C)CCC[C@@H](C)[C@H]1CC[C@H]2[C@@H]3CC[C@H]4N(C)[C@@H](Cc5ccccc5)CC[C@]4(C)[C@H]3CC[C@]12C`, the growth inhibition in experiment [1] was 21.8%; in experiment [2], 27.6%; in experiment [3], 32.5%; in experiment [4], 24.7%; in experiment [5] it was 15.4%; in experiment [6] it was -0.05%.

On to `CCOC(=O)CON`, for which the growth inhibition was -7.35% in experiment [1]; 1.9% in experiment [2]; -7.45% in experiment [3]; -51% in experiment [4]; -12.4% in experiment [5]; -5.8% in experiment [6].

As to `CCC(C(=O)O)C(=O)O.[NH-]CC1CCCC[N-]1.[Pt+2]`, the growth inhibition is 7.7% in experiment [1]; -3.6% in experiment [2]; 2.55% in experiment [3]; 7.95% in experiment [4]; -39.5% in experiment [5]; -34.7% in experiment [6].

As to `CCCN=C(NNC(N)=O)C(C)=O`, the growth inhibition in experiment [1] is 24.9%; in experiment [2], 7.9%; in experiment [3] it was -4.35%; in experiment [4] it was 5.55%; in experiment [5], 15.7%; in experiment [6] it was -1.45%.

As to `O=C1c2ccccc2N(Cc2cccc(F)c2)C2=NCCCC12` (stereo unspecified), the growth inhibition is -4.2% in experiment [1]; -39% in experiment [2]; 14.2% in experiment [3]; 0.35% in experiment [4]; 8.3% in experiment [5]; 0.35% in experiment [6].

Regarding `NCCCOc1ccccc1`, the growth inhibition in experiment [1] was -3.6%; in experiment [2] it was -7.8%; in experiment [3] it was -5.1%; in experiment [4], -10.3%; in experiment [5], -7.05%; in experiment [6], -9.35%.

In the case of `O=[N+]([O-])c1cccc(N=C2c3ccccc3CN2c2cccc([N+](=O)[O-])c2)c1`, the growth inhibition in experiment [1] was -23.4%; in experiment [2], 5.8%; in experiment [3], -5.3%; in experiment [4], 26.7%; in experiment [5], 11.5%; in experiment [6] it was -0.4%.

As for `O=C1c2cn[nH]c2N=C(Nc2ccccc2)C1N=Cc1ccc([N+](=O)[O-])cc1` (stereo unspecified), the growth inhibition in experiment [1] is -32.6%; in experiment [2] it was -45.2%; in experiment [3], -13.8%; in experiment [4], 12.5%; in experiment [5], -24.3%; in experiment [6], -17.9%.

For `CCC1=C[C@H]2CN(CCc3c([nH]c4ccccc34)[C@@](C(=O)OC)(c3cc4c(cc3OC)N(C)[C@H]3C(C(=O)OC)=C[C@]5(CC)C=CCN6CC[C@]43[C@@H]65)C2)C1`, the growth inhibition in experiment [1] is -14.7%; in experiment [2] it was -14.4%; in experiment [3], -4.75%; in experiment [4] it was -13.5%; in experiment [5] it was -0.8%; in experiment [6] it was -18.9%.

With `CCN(CC)C(=O)c1ccncc1C(=O)c1ccncc1`, the growth inhibition was -1.2% in experiment [1]; -3.55% in experiment [2]; -8.4% in experiment [3]; -14.3% in experiment [4]; -1.95% in experiment [5]; -10.1% in experiment [6].

As for `COP(=O)(OC)/C(=C\c1cn(C(c2ccccc2)(c2ccccc2)c2ccccc2)cn1)NC(C)=O`, the growth inhibition is -9.65% in experiment [1]; -32% in experiment [2]; -11.4% in experiment [3]; -22.1% in experiment [4]; -19.1% in experiment [5]; -10.2% in experiment [6].

Regarding `CCOC(=O)C(=O)Nc1ccccc1`, the growth inhibition is 43.8% in experiment [1]; -1.4% in experiment [2]; 21% in experiment [3]; -21.1% in experiment [4]; -4.15% in experiment [5]; 18.8% in experiment [6].

For the molecule `CCOC(=O)c1ccc2c(c1)Cc1c-2cc(Br)c(N)c1Br`, the growth inhibition was 78.5% (active) in experiment [1]; 3.1% in experiment [2]; 45% in experiment [3]; 9.15% in experiment [4]; 18.4% in experiment [5]; 47% in experiment [6].

With `O=C(/C=C/c1cc2ccccc2o1)N1CCN(c2ccccn2)CC1`, the growth inhibition in experiment [1] was 28.6%; in experiment [2], 27.6%; in experiment [3], 39.2%; in experiment [4], 11.3%; in experiment [5] it was 17.9%; in experiment [6], 15.8%.

For the molecule `O=C1CC2CCCC23CC2(CCN13)OCCO2` (stereo unspecified), the growth inhibition in experiment [1] is -3.15%; in experiment [2], 0.7%; in experiment [3] it was -0.3%; in experiment [4], -27.4%; in experiment [5] it was -2.3%; in experiment [6], 6.35%.

Take `COC(=O)C1CC23CCCC12CC3` (stereo unspecified): the growth inhibition in experiment [1] is 21.6%; in experiment [2] it was -1.25%; in experiment [3], 2.3%; in experiment [4], -66.7%; in experiment [5], 8.05%; in experiment [6], -7.05%.

For the molecule `C#CCC1(C(=O)OCC)C(=O)c2ccccc2N(C)C1=O` (stereo unspecified), the growth inhibition in experiment [1] was 16.9%; in experiment [2] it was 1.55%; in experiment [3], 31.1%; in experiment [4], 11.4%; in experiment [5], 14%; in experiment [6] it was 6.95%.

On to `CCN(CC)COC(=O)C(C)(C)C`, for which the growth inhibition in experiment [1] is -13.1%; in experiment [2], 10.6%; in experiment [3] it was -12.9%; in experiment [4], -35%; in experiment [5], -9.25%; in experiment [6] it was -4.2%.
